FXN GAA850 act – increases GAA850 frataxin promoter reporter activity; HEK293 lucGAA850 FXN promoter luciferase reporter, 24 h; percent of 10 µM SAHA response; activation, % at 6 µM; 360,000 tested, 0.56% active; AID 540364;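 active means activation above the average of all compounds screened plus 3 SD, cutoff fixed separately per campaign, cut at about 7.5% in these data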;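 further: 0% = DMSO wells and 100% = 10 µM SAHA wells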
DAX1 inh-1 – inhibits human nuclear receptor DAX1 | 340,000 tested, 0.99% active | HEK293 Gal4-DAX1 luciferase reporter, luminescence | P51843 | inhibition, % at 6.75 µM;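 active means inhibition above the mean over all tested compounds plus 3 SD, cut at about 4.2% in these data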;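 further: 0% = DAX1-transfected cells with DMSO and 100% = empty-vector control cells with DMSO; inhibition shows as a rise in luminescence from relieved DAX1 repression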
Target sequence (P51843 207-470 limits assumed): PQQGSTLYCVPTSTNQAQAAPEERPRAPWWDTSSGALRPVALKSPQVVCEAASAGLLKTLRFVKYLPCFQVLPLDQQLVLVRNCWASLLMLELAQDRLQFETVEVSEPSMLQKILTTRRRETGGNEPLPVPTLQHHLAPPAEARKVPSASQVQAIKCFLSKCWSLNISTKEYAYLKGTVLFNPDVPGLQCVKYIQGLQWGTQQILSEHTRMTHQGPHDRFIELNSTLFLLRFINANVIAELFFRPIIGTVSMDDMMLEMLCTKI
ssDAF12 agonist – activators of S. stercoralis DAF-12 nuclear receptor; activation, % at 6.8 µM; 370,000 tested, 1% active; AID 652126; HEK293 ssDAF-12/GRIP1 lit1-tk-luc reporter, luminescence; % of 3 µM dafachronic acid response;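 active means activation above the mean over all tested compounds plus 3 SD, cut at about 0.9% in these data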;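 further: 0% = DMSO-only wells and 100% = 3 µM delta7-dafachronic acid wells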
DAX1 inh-2 – DAX1 (NR0B1) inhibition, primary screen. HEK293T StAR-luciferase reporter, SF-1/DAX-1 repression relief. 370,000 tested, 1.1% active. inhibition, % at 6.8 µM;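 active means inhibition above the mean over all tested compounds plus 3 SD, cut at about 3.6% in these data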;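 further: 0% = DAX-1 cells with DMSO and 100% = cells lacking DAX-1 with DMSO; higher inhibition means more luminescence from relief of DAX-1 repression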
hgDAF-12 ag – agonists of H. glycines DAF-12 nuclear receptor; HEK293 GAL4-hgDAF12 UAS-luciferase reporter, agonist luminescence; normalized to butyrate control; AID 687014; activation, % at 6.8 µM; 370,000 tested, 1.8% active;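 active means activation above a cutoff set at the mean of all screened compounds plus 3 SD, cut at about 10% in these data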;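 further: 0% = DMSO wells and 100% = sodium butyrate wells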
hcDAF12 agonist – activates DAF-12 receptor from parasite H. contortus | HEK293 hcDAF-12 lit1-tk-luc reporter, luminescence; 0% DMSO, 100% Δ7-dafachronic acid | activation, % at 6.8 µM | 370,000 tested, 1.4% active | AID 652067;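 active means activation above the mean of all tested compounds plus 3 SD, cut at about 5.5% in these data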;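 further: 100% = response to 3 µM Δ7-dafachronic acid high control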
GAA30 FXN cntr – GAA30 FXN promoter activation counter-screen; HEK293 lucGAA30 FXN promoter luciferase, 24 h; DMSO = 0%, 5 µM ipriflavone = 100%; shares compounds with FXN GAA850 act; 1,900 tested, 66% active; activation, % at 6 µM;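 active means mean activation above the mean of solvent-only control wells plus 3 SD, cut at about 22% in these data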;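 further: counterscreen of GAA850 promoter hits where activity marks nonselective or luminescence artifacts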
GAA850 confirm – GAA850 FXN promoter activation confirmation | HEK293 lucGAA850 FXN promoter luciferase reporter, 24 h; 100% = activation by SAHA | 1,900 tested, 86% active | shares compounds with FXN GAA850 act | activation, % at 6 µM | AID 588351;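 active means mean activation above a set limit taken from the primary screen, cut at about 8% in these data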;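 further: 0% = DMSO wells and 100% = 10 µM SAHA wells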
Active calls of the source: *; . = not tested or not shown. Rows were chosen to be rich in hits. Some 4.5% of all compounds tested hit in one or more screens of this group.

SMILES	FXN GAA850 act	DAX1 inh-1	ssDAF12 agonist	DAX1 inh-2	hgDAF-12 ag	hcDAF12 agonist	GAA30 FXN cntr	GAA850 confirm
O=C1c2cc([N+](=O)[O-])cc3cc([N+](=O)[O-])cc(c23)C(=O)N1c1ccccn1	8.2*	-1.2	-0.4	-0.5	-1.3	-1.3	14.9	17.3*
CCOC(=O)C1=C(COC(=O)/C=C/c2ccccc2Cl)NC(=O)NC1C (stereo unspecified)	8.0*	1.0	-0.8	1.2	0.0	-0.4	48.6*	18.8*
CC(=O)CC[C@@H]1CC[C@]2(CCCN(C(=O)c3ccccc3)C2)O1	.	.	-1.0	0.1	2.4	1.0	.	.
Fc1ccc(-n2cc(-c3ccccc3)c3c(=S)nc[nH]c32)cc1	8.5*	0.7	-1.4	-1.5	-2.8	-1.2	-10.8	13.5*
CCOC(=O)C1=C(C)NC2=C(C(=O)CCC2)C1c1cn(Cc2ccc(Cl)cc2Cl)nc1-c1ccccc1 (stereo unspecified)	12.9*	1.0	-1.4	-1.1	1.0	-2.5	22.2*	7.8*
CC1CCN(c2nnc(NC(=O)Cn3c(=O)oc4ccccc43)s2)CC1	15.3*	-0.3	-0.9	0.5	2.2	0.2	8.5	2.1
CCN(CC(O)CON=C1c2ccccc2-c2ccccc21)S(=O)(=O)c1ccc(C)cc1 (stereo unspecified)	7.6*	-0.3	-2.0	-1.1	-0.4	-4.5	7.6	15.0*
NS(=O)(=O)OCC1CCCCC1	-0.6	0.4	-1.1	0.2	-0.3	-0.3	.	.
CCCN(CC(=O)Nc1ccccc1C)C(=O)c1ccc(C)c(S(=O)(=O)N2CCCCC2)c1	-0.1	-0.7	-1.4	-0.2	-3.0	-1.9	.	.
Cc1cc(C)cc(C(=O)NC(=S)Nc2ccc3c(c2)OCCO3)c1	4.5	0.1	-1.4	0.1	6.2	-0.2	.	.
C/C(=N\Nc1nc(-c2ccccc2)cs1)c1cccs1	-4.9	0.1	-0.2	-1.5	-2.4	1.7	.	.
CCN1C(=O)[C@H]2[C@H]3CN=C(SCc4ccc(Cl)cc4)N3[C@@](CC)(C(=O)OC)[C@H]2C1=O	10.6*	-0.6	-0.7	2.1	1.8	0.5	23.0*	9.2*
NC(Cc1ccc(O)cc1)C(=O)NN=Cc1ccccc1O (stereo unspecified)	.	.	-0.9	0.0	1.9	1.8	.	.
Cc1ccc(Cl)cc1N1CCN(C(=O)C2CCN(c3nnc(-n4cccc4)s3)CC2)CC1	8.2*	-0.4	-0.9	-2.1	-0.5	-2.8	1.5	3.5
Cn1c(SCC(=O)Nc2nccs2)nnc1-c1ccccn1	-2.0	-0.3	-0.9	0.3	-1.9	0.4	.	.
O=C(NCCN1CCOCC1)c1cc2sccc2n1Cc1ccc(F)cc1	8.8*	-1.2	-1.1	-0.1	-0.1	-1.9	10.3	8.3*
CC1(C)Cc2c(c(-c3ccco3)nc3sc4c(NCCCO)ncnc4c23)CO1	7.7*	3.0	-1.9	-1.1	-4.5	-4.4	9.3	14.4*
CCCCN(C)C(=O)CNc1nnnn1-c1ccccc1	.	.	-1.4	1.1	0.5	0.8	.	.
O=C(c1cc(-c2ccc(Cl)cc2)nc2ccccc12)N1CCN(c2ncccn2)CC1	.	.	0.0	0.4	3.3	1.6	.	.
Cc1cc(C)cc(N=Cc2c(O)c3ccccc3oc2=O)c1	-1.4	-1.3	-1.0	-0.3	-1.8	-0.5	.	.
O=C(N=C1N(Cc2ccccc2)[C@@H](Cc2ccccc2)[C@]2(C=C3CCCCC3n3c(=O)n(-c4ccccc4)c(=O)n32)N1C(=O)OCc1ccccc1)c1ccccc1 (stereo partly specified)	.	.	-0.9	-0.1	1.3	-0.6	.	.
C#CCN(C[C@H]1[C@H](OC(=O)NCCCCCC)[C@H](OC(=O)NCCCCCC)CN(C(=O)OC(C)C)N1C(=O)OC(C)C)S(=O)(=O)c1ccc(C)cc1	.	.	-1.1	-1.0	0.3	-1.6	.	.
C[C@@H](c1ccccc1)N1C[C@@H](COCc2ccccc2)Oc2cc(N3CC[C@H](O)C3)ccc2S1(=O)=O	.	.	-0.7	-1.1	-2.0	-1.5	.	.
N#Cc1nc(COc2ccccc2F)oc1N1CCCCCC1	9.6*	-0.1	-1.3	0.8	-3.1	0.3	47.1*	23.7*
CCCNC(=O)c1oc2ccc3c(c2c1C)C=CC(C)(C)O3	10.1*	0.4	-0.3	0.3	8.2	1.8	91.2*	40.6*
SMILES	FXN GAA850 act	DAX1 inh-1	ssDAF12 agonist	DAX1 inh-2	hgDAF-12 ag	hcDAF12 agonist	GAA30 FXN cntr	GAA850 confirm
COc1ccc(S(=O)(=O)Nc2ccccc2OC)cc1C	8.9*	0.4	-1.4	0.7	-1.7	0.6	10.5	7.2
CC(=O)Nc1ccc(NC(=O)c2ccco2)cc1	1.6	2.0	-1.4	0.6	3.3	-1.6	.	.
O=C(CNC(=O)c1cccc(F)c1)NC1CC1	-2.7	0.1	-0.7	-0.4	1.0	0.0	.	.
COc1cccc(NC(=O)c2nc(S(C)(=O)=O)ncc2Cl)c1	49.5*	0.2	-0.2	-2.0	-1.3	-2.1	69.0*	26.9*
COc1ccccc1-c1nnc2n1N=C(c1ccc(O)c(O)c1)CS2	3.1	-0.1	.	.	.	.	.	.
COCc1nc2oc3ccc(C)cc3c(=O)c2cc1C(=O)OC	7.9*	2.6	-0.9	1.4	5.0	0.5	119.2*	47.3*
CC(C)=CCC/C(C)=C/C=N/NC(=O)c1ccccc1[N+](=O)[O-]	8.6*	-1.9	-1.4	-0.2	0.7	-1.2	16.5	5.0
O=C(Nc1cccc(Cl)c1)Nc1ccc2nccnc2c1	-0.1	2.2	-1.0	-0.1	5.3	-0.8	.	.
Cc1ccc(-c2cccc(=O)o2)cc1	.	.	-0.8	-0.8	3.0	-0.9	.	.
C=C(C)[C@@H]1C2=CC(C(=O)OC)=C(C[C@H](C(=C)C)[C@H]3O[C@H]3C3=C[C@H]1OC3=O)O2	14.5*	.	-1.9	-2.6	-6.9	-3.7	-44.4	2.5
O=C1Nc2ccccc2C12OCCO2	0.7	1.7	-1.7	0.0	-0.4	0.0	.	.
c1ccc2c(c1)C1=NCCN1c1ccccc1-2	32.8*	2.6	0.2	1.5	4.6	5.5	5.7	150.3*
CCOc1ccc2c(c1)c1nc3ccccc3nc1n2C	7.7*	0.4	0.0	-0.2	3.7	5.3	74.1*	21.5*
Cc1ccc2nc(-c3ccco3)c(Cc3ccsc3)n2c1	.	.	-0.6	-0.4	3.4	0.6	.	.

Screening results (PubChem)
